Among all 5,500 compounds or so, about 2,000 (36%) were called active. About 18% were inconclusive and are not listed. The list shows a part of the results. Unmarked numbers belong to inactive results. Cut-off read from the data, not from the text of the source: active = normalized growth mostly below about 0.91 (no sharp cut-off); inconclusive = no clear call, values can overlap the other calls; inactive = mostly above about 0.92.
Experiment: chemical genetic growth profiling, strain panel (AID 1159580);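 note: tested at 20 µM; growth read once vehicle control cultures reached saturation at 30 °C; 1 = growth at the plate median or of vehicle wells; lower values mean less growth of the strain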
Conditions: S. cerevisiae deletion strains, growth OD
[1] = locus YAL021C, strain ccr4, hits give low values
[2] = locus YAL026C, strain drs2, hits give low values
[3] = locus YAL030W, strain snc1, hits give low values
[4] = locus YBL061C, strain skt5, hits give low values
[5] = locus YBR009C, strain hhf1, hits give low values
[6] = locus YBR023C, strain chs3, hits give low values
[7] = locus YBR171W, strain sec66, hits give low values
[8] = locus YBR231C, strain swc5, hits give low values
[9] = locus YBR279W, strain paf1, hits give low values
[10] = locus YCL011C, strain gbp2, hits give low values
[11] = locus YCL016C, strain dcc1, hits give low values
[12] = locus YCL061C, strain MRC1, hits give low values
[13] = locus YCL069W, strain vba3, hits give low values
[14] = locus YCR088W, strain abp1, hits give low values
[15] = locus YDL005C, strain med2, hits give low values
[16] = locus YDL040C, strain nat1, hits give low values
[17] = locus YDR001C, strain nth1, hits give low values
[18] = locus YDR069C, strain doa4, hits give low values
[19] = locus YDR137W, strain rgp1, hits give low values
[20] = locus YDR159W, strain sac3, hits give low values
[21] = locus YDR297W, strain sur2, hits give low values
[22] = locus YDR334W, strain swr1, hits give low values
[23] = locus YDR335W, strain msn5, hits give low values
[24] = locus YDR392W, strain spt3, hits give low values
[25] = locus YEL003W, strain gim4, hits give low values
[26] = locus YEL037C, strain rad23, hits give low values
[27] = locus YEL061C, strain CIN8 (second series), hits give low values
[28] = locus YER015W, strain faa2, hits give low values
[29] = locus YER016W, strain bim1, hits give low values
[30] = locus YER111C, strain swi4, hits give low values
[31] = locus YER155C, strain BEM2 (second series), hits give low values
[32] = locus YFR010W, strain ubp6, hits give low values
[33] = locus YGL167C, strain pmr1, hits give low values
[34] = locus YGL173C, strain kem1, hits give low values
[35] = locus YGL227W, strain vid30, hits give low values
[36] = locus YGL240W, strain doc1, hits give low values
[37] = locus YGL253W, strain hxk2, hits give low values
[38] = locus YHR013C, strain ard1, hits give low values
[39] = locus YHR027C, strain rpn1, hits give low values
[40] = locus YHR142W, strain chs7, hits give low values
[41] = locus YJL092W, strain hpr5, hits give low values
[42] = locus YJL095W, strain BCK1 (second series), hits give low values
[43] = locus YJL115W, strain asf1, hits give low values
[44] = locus YJL129C, strain trk1, hits give low values
[45] = locus YJL154C, strain vps35, hits give low values
[46] = locus YJL164C, strain tpk1, hits give low values
[47] = locus YJL166W, strain qcr8, hits give low values
[48] = locus YJL187C, strain SWE1, hits give low values
[49] = locus YKL160W, strain elf1, hits give low values
[50] = locus YKR026C, strain gcn3, hits give low values
[51] = locus YKR091W, strain srl3, hits give low values
[52] = locus YLL001W, strain dnm1, hits give low values
[53] = locus YLL026W, hits give low values
[54] = locus YLL041C, strain sdh2, hits give low values
[55] = locus YLR027C, strain aat2, hits give low values
[56] = locus YLR221C, strain rsa3, hits give low values
[57] = locus YLR258W, strain gsy2, hits give low values
[58] = locus YLR262C, strain YPT6 (second series), hits give low values
[59] = locus YLR320W, strain mms22, hits give low values
[60] = locus YLR342W, strain FKS1, hits give low values
[61] = locus YLR357W, strain rsc2, hits give low values
[62] = locus YLR370C, strain arc18, hits give low values
[63] = locus YLR384C, strain iki3, hits give low values
[64] = locus YML120C, strain ndi1, hits give low values
[65] = locus YMR058W, strain fet3, hits give low values
[66] = locus YMR125W, strain sto1, hits give low values
[67] = locus YMR129W, hits give low values
[68] = locus YMR205C, strain PFK2, hits give low values
[69] = locus YMR231W, strain pep5, hits give low values
[70] = locus YNL071W, strain lat1, hits give low values
[71] = locus YNL209W, strain ssb2, hits give low values
[72] = locus YNL248C, strain rpa49, hits give low values
[73] = locus YNL322C, strain KRE1 (second series), hits give low values
[74] = locus YNR049C, strain mso1, hits give low values
[75] = locus YOR001W, strain rrp6, hits give low values
[76] = locus YOR070C, strain gyp1, hits give low values
[77] = locus YOR080W, strain dia2, hits give low values
[78] = locus YOR083W, strain WHI5, hits give low values
[79] = locus YOR106W, strain vam3, hits give low values
[80] = locus YOR265W, strain rbl2, hits give low values
[81] = locus YOR270C, strain vph1, hits give low values
[82] = locus YOR290C, strain snf2, hits give low values
[83] = locus YPL051W, strain arl3, hits give low values
[84] = locus YPL078C, strain atp4, hits give low values
[85] = locus YPL106C, strain sse1, hits give low values
[86] = locus YPL240C, strain hsp82, hits give low values

CC(CCC(=O)O)[C@H]1CCC2C3CC[C@@H]4C[C@H](O)CC[C@]4(C)C3C=C[C@@]21C (some centres not stated)
normalized growth [1]: 0.968
normalized growth [2]: 0.907 (active)
normalized growth [3]: 1.01
normalized growth [4]: 1.01
normalized growth [5]: 0.964
normalized growth [6]: 0.95
normalized growth [7]: 0.976
normalized growth [8]: 1.02
normalized growth [9]: 0.972
normalized growth [10]: 0.994
normalized growth [11]: 0.962
normalized growth [12]: 0.989
normalized growth [13]: 0.997
normalized growth [14]: 1.02
normalized growth [15]: 0.992
normalized growth [16]: 1.01
normalized growth [17]: 1.01
normalized growth [18]: 1
normalized growth [19]: 0.501 (active)
normalized growth [20]: 0.948
normalized growth (locus YDR195W, strain ref2): 1.2 [resistant] (active)
normalized growth [21]: 1
normalized growth [22]: 0.991
normalized growth [23]: 0.969
normalized growth [24]: 0.485 (active)
normalized growth [25]: 0.968
normalized growth [26]: 0.995
normalized growth [27]: 1.01
normalized growth [28]: 1.01
normalized growth [29]: 0.999
normalized growth [30]: 1
normalized growth [31]: 1.08
normalized growth [32]: 0.987
normalized growth [33]: 0.989
normalized growth [34]: 0.812 (active)
normalized growth [35]: 1.03
normalized growth [36]: 0.982
normalized growth [37]: 0.955
normalized growth [38]: 0.973
normalized growth [39]: 0.996
normalized growth [40]: 0.839 (active)
normalized growth [41]: 0.986
normalized growth [42]: 1
normalized growth [43]: 1.01
normalized growth [44]: 0.879
normalized growth [45]: 1.03
normalized growth [46]: 0.899 (active)
normalized growth [47]: 0.894 (active)
normalized growth [48]: 0.972
normalized growth [49]: 0.881 (active)
normalized growth [50]: 1.03
normalized growth [51]: 1.01
normalized growth [52]: 1
normalized growth [53]: 1.01
normalized growth [54]: 1
normalized growth [55]: 0.944
normalized growth [56]: 0.898 (active)
normalized growth [57]: 0.998
normalized growth [58]: 0.532 (active)
normalized growth [59]: 0.742 (active)
normalized growth [60]: 0.968
normalized growth [61]: 1.13
normalized growth [62]: 0.955
normalized growth [63]: 1.03
normalized growth [64]: 0.861 (active)
normalized growth [65]: 0.869 (active)
normalized growth [66]: 1.11 [resistant] (active)
normalized growth [67]: 1.02
normalized growth [68]: 0.966
normalized growth [69]: 0.963
normalized growth [70]: 0.792 (active)
normalized growth [71]: 0.99
normalized growth [72]: 0.904
normalized growth [73]: 1.04
normalized growth [74]: 1
normalized growth [75]: 0.86 (active)
normalized growth [76]: 0.9 (active)
normalized growth [77]: 0.997
normalized growth [78]: 0.85 (active)
normalized growth [79]: 0.842 (active)
normalized growth [80]: 1.01
normalized growth [81]: 0.808
normalized growth [82]: 0.83 (active)
normalized growth [83]: 0.817 (active)
normalized growth [84]: 0.834 (active)
normalized growth [85]: 1.22 [resistant] (active)
normalized growth [86]: 0.997

CC(CCC(=O)O)[C@H]1CCC2C3C(=O)C[C@@H]4CC(=O)CC[C@]4(C)C3CC(=O)[C@@]21C (some centres not stated)
normalized growth [1]: 0.995
normalized growth [2]: 1
normalized growth [3]: 0.994
normalized growth [4]: 0.994
normalized growth [5]: 0.995
normalized growth [6]: 0.993
normalized growth [7]: 0.982
normalized growth [8]: 0.994
normalized growth [9]: 0.982
normalized growth [10]: 0.987
normalized growth [11]: 0.984
normalized growth [12]: 0.987
normalized growth [13]: 0.995
normalized growth [14]: 0.994
normalized growth [15]: 0.986
normalized growth [16]: 0.991
normalized growth [17]: 0.993
normalized growth [18]: 1
normalized growth [19]: 1.01
normalized growth [20]: 1.01
normalized growth (locus YDR195W, strain ref2): 0.999
normalized growth [21]: 0.996
normalized growth [22]: 0.993
normalized growth [23]: 0.997
normalized growth [24]: 0.932
normalized growth [25]: 1.01
normalized growth [26]: 0.99
normalized growth [27]: 0.99
normalized growth [28]: 1.01
normalized growth [29]: 0.999
normalized growth [30]: 0.998
normalized growth [31]: 0.999
normalized growth [32]: 0.992
normalized growth [33]: 0.992
normalized growth [34]: 0.989
normalized growth [35]: 0.985
normalized growth [36]: 1.01
normalized growth [37]: 0.991
normalized growth [38]: 0.99
normalized growth [39]: 0.995
normalized growth (locus YHR030C, strain SLT2, hits give low values): 1.02
normalized growth (locus YHR079C, strain IRE1, hits give low values): 1.02
normalized growth [40]: 0.952
normalized growth [41]: 0.993
normalized growth [42]: 0.991
normalized growth (locus YJL095W, strain BCK1, hits give low values): 1.01
normalized growth [43]: 0.991
normalized growth [44]: 1.01
normalized growth [45]: 0.993
normalized growth [46]: 0.99
normalized growth [47]: 0.989
normalized growth [48]: 0.99
normalized growth (locus YJR066W, strain TOR1, hits give low values): 0.975
normalized growth [49]: 0.977
normalized growth [50]: 0.993
normalized growth [51]: 0.99
normalized growth [52]: 0.975
normalized growth [53]: 0.998
normalized growth [54]: 0.993
normalized growth [55]: 0.991
normalized growth (locus YLR113W, strain HOG1, hits give low values): 1.05
normalized growth [56]: 0.964
normalized growth [57]: 0.992
normalized growth [58]: 1
normalized growth [59]: 0.971
normalized growth [60]: 0.99
normalized growth [61]: 0.986
normalized growth [62]: 0.993
normalized growth [63]: 0.978
normalized growth [64]: 0.989
normalized growth [65]: 0.999
normalized growth [66]: 0.982
normalized growth [67]: 0.99
normalized growth [68]: 0.989
normalized growth [69]: 0.999
normalized growth [70]: 0.997
normalized growth (locus YNL183C, strain NPR1, hits give low values): 0.997
normalized growth [71]: 0.997
normalized growth [72]: 0.982
normalized growth [73]: 0.992
normalized growth [74]: 0.992
normalized growth [75]: 1.02
normalized growth [76]: 0.996
normalized growth [77]: 0.994
normalized growth [78]: 0.969
normalized growth [79]: 0.974
normalized growth (locus YOR231W, strain MKK1, hits give low values): 1.07
normalized growth [80]: 0.998
normalized growth [81]: 0.957
normalized growth [82]: 0.993
normalized growth [83]: 1.01
normalized growth [84]: 0.98
normalized growth [85]: 0.975
normalized growth [86]: 1
normalized growth (locus YPL256C, strain CLN2, hits give low values): 1.02
